Experimental findings from PubChem BioAssay AID2177 (The Scripps Research Institute Molecular Screening Center, 2009) are described below.

Among all 320,000 compounds or so, about 1,200 (0.38%) were called active. Shown is part of a subset that was picked to be rich in actives. Values without a mark were called inactive.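 Rule for the calls: active = inhibition above the screen-wide mean plus 3 SD, limit set per campaign (cut at about 26% in these data); inactive = the rest.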

This assay deals with Acyl-protein thioesterase 2 (Homo sapiens) (UniProt O95372). As to the kind of experiment: inhibition of human lysophospholipase 2 – biochemical, fluorescence polarization, FP-Rh probe ABPP, counter-screen for PME1 inhibitor project, primary screen (AID 2177).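 Note: 0% = LYPLA2 with DMSO and 100% = wells lacking LYPLA2 enzyme.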 The conditions noted are these: recombinant LYPLA2, FP-Rh probe fluorescence polarization; at 5.9 µM; hits give high values. On the technique in general: Polarisation of emitted light reports the rotation of a fluorescent probe.
Chain of Acyl-protein thioesterase 2 (Homo sapiens) (O95372 whole entry, looked up): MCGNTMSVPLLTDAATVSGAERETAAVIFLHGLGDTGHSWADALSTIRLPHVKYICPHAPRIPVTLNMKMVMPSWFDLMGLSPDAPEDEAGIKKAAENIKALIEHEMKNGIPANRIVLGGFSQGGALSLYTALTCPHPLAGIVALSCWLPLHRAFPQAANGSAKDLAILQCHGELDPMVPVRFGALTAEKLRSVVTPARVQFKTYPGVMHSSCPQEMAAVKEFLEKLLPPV
In general, inhibition refers to the relative decrease from the control value, in per cent. Consider `COc1cc(S(=O)(=O)N(Cc2cccs2)C2CC2)ccc1-n1cnnn1`, for which the inhibition is 3.27%.

As to `CCN(CC)C(=O)CC1(c2ccccc2OC)CCOC(C(C)C)C1` (configuration not stated), the inhibition is 27.5% (active).

In the case of `CCN(CC)c1ccc(C(=O)Nn2c(C)nc3ccccc3c2=O)cc1`, the inhibition is 4.7%.

In the case of `COc1ccccc1C(=O)NC(CCSC)C(=O)N1CCN(C(C)=O)CC1` (configuration not stated), the inhibition was -2.46%.

Consider `CC(C)N(Cc1ccccc1)C(=O)COC(=O)c1ccccc1SCC(=O)N1CCCC1`, for which the inhibition was 1.65%.

With `CCOC(=O)c1cc(=O)c2ccc(OCc3ccccc3)cc2o1`, the inhibition was -1.62%.

As to `COCCOC(=O)c1sc(=S)n(CCOC)c1N`, the inhibition is 34.7% (active).

In the case of `CCOc1ccc(C(=O)NC(=S)Nc2ccc(NC(=O)C(C)C)cc2)cc1[N+](=O)[O-]`, the inhibition is 19.4%.

With `O=C(COc1ccc(Cl)cc1)N1CCN(c2cccc(C(F)(F)F)c2)CC1`, the inhibition is 69.5% (active).

Regarding `CN(C)CCCn1c(SCc2ccc(Cl)cc2)nnc1-c1ccncc1`, the inhibition was 2.66%.

Consider `Cc1ccccc1Cn1c2ccccc2c2cnn(CC(=O)NCc3ccco3)c(=O)c21`, for which the inhibition was -21%.

With `Cc1scc(C(=O)NNC(=S)NCC(C)C)c1C`, the inhibition was 8.57%.

On to `COc1ccccc1C(=O)NC(CCSC)C(=O)N1CCN(C/C=C/c2ccccc2)CC1` (configuration not stated), for which the inhibition is 37.6% (active).

For the compound `O=C(CCl)NNc1cccc(Cl)n1`, the inhibition is -5.01%.

In the case of `CCOc1ccccc1N1CCN(C(=O)COc2ccc3c(C)cc(=O)oc3c2)CC1`, the inhibition is -4.36%.

In the case of `Oc1ccc(N=Cc2sc3ccccc3c2Cl)cc1`, the inhibition was 7.6%.

With `O=C(c1cc(-c2ccc(Cl)cc2)on1)N1CCN(c2ccccc2)CC1`, the inhibition was 31.3% (active).

With `O=C1Cc2ccccc2Sc2ccc(Cl)cc21`, the inhibition was -9.53%.

Turning to `CC(=O)C12CC(C)=C(C)CC1CC1C3CCC4=CC(=O)CCC4(C)C3CCC12C` (configuration not stated), the inhibition was -4.85%.

On to `O=C(Cc1ccc(-n2c(=O)[nH]c3ccccc3c2=O)cc1)N1CCN(c2cccc(Cl)c2)CC1`, for which the inhibition is 50.8% (active).

In the case of `COc1ccc(NC(=O)NCCN2CCN(c3ccc(C)cc3)CC2)c(Cl)c1`, the inhibition is -3.78%.

Consider `COc1ccccc1C(=O)NC(CCSC)C(=O)NNC(=O)c1ccccc1C` (configuration not stated), for which the inhibition was -3.19%.

For the compound `O=C(Nc1ccc(N2CCN(C(=O)c3ccccc3)CC2)c(Cl)c1)c1cccnc1`, the inhibition was 27.9% (active).

As to `CCN(CC)CCNC(=O)c1sc2ncn(CC(=O)Nc3ccc(C)c(Cl)c3)c(=O)c2c1C`, the inhibition is 32.4% (active).

As to `O=C(Nc1ccncc1)c1ccccc1[N+](=O)[O-]`, the inhibition was 2.96%.

In the case of `COc1ccc([C@H]2CC(=O)C=C(c3ccc(C)cc3)C2)cc1`, the inhibition was 15.7%.

Take `Cc1ccc(/C=N/NC(=O)C(NC(=O)c2ccccc2)c2n[nH]c(=O)c3ccccc23)cc1` (configuration not stated): the inhibition is 40.8% (active).

For the compound `CCCC(=O)N(CCc1ccccc1)Cc1nc2ccccc2c(=O)[nH]1`, the inhibition was -5.43%.

`COc1cccc(N(C(=O)c2ccn[nH]2)C2(C(=O)Nc3c(C)cccc3C)CCCCC2)c1`: the inhibition was -1.38%.

For `O=C(Oc1ccc(Br)cc1)c1cccnc1`, the inhibition is 1.78%.

Regarding `CC(=O)Nc1ccc(N2C(=O)CCC2=O)cc1C`, the inhibition was 2%.

With `Cc1cc(C)c(C#N)c(SCc2ccccc2C(=O)O)n1`, the inhibition was 1.89%.

As to `Cc1ccccc1C(=O)N1CCN(c2ccc(NC(=O)c3cccs3)cc2)CC1`, the inhibition was 2.59%.

Consider `COc1ccc(-c2cc(C(=O)N3CCN(c4ccc(F)cc4)CC3)no2)cc1`, for which the inhibition was 8.33%.

In the case of `COC(=O)c1c(NC(=O)COc2ccc(Cl)cc2Cl)sc2c1CC(C)(C)NC2(C)C`, the inhibition is 1.16%.

Regarding `COc1ccc(C(CC(=O)Nc2ccc(C)cc2)NC(=O)C(F)(F)F)cc1` (configuration not stated), the inhibition was -1.1%.

Turning to `CCOC(=O)c1cc2cc(-c3c(C(=O)OCC)oc4cc(O)cc(O)c4c3=O)ccc2o1`, the inhibition is 33.9% (active).

Regarding `CCCc1c(C(=O)Nc2ccc(F)cc2)cnn1-c1ccccc1`, the inhibition is -3.93%.

With `Cc1cc(OCCCCOc2ccc(C#N)cc2)ccc1[N+](=O)[O-]`, the inhibition is 19.5%.

For `Cc1csc2nc(COC(=O)c3cccc(N(C)C)c3)cc(=O)n12`, the inhibition was 6.85%.

Consider `Cc1cc(OCCCN2CCN(Cc3ccccc3)CC2)ccc1[N+](=O)[O-]`, for which the inhibition is 34.3% (active).

With `CCCCCc1c(C)nc(N2CCN(Cc3ccc4c(c3)OCO4)CC2)[nH]c1=O`, the inhibition is -5.68%.

Take `Cc1ccccc1N1CCN(CCCOc2ccc3c(C)cc(=O)oc3c2)CC1`: the inhibition was 15.9%.

As to `O=C(Nc1ccc([N+](=O)[O-])cc1)OCCc1ccccn1`, the inhibition is 1.34%.

For the compound `Clc1ccc(C2=CSC3=Nc4cccc5cccc(c45)N23)cc1`, the inhibition was 0.51%.

For the compound `CCOc1cc(S(=O)(=O)NCc2ccc3c(c2)OCO3)ccc1F`, the inhibition was 7.67%.

Regarding `COc1cccc(NC(=O)c2ccc(Cn3cc([N+](=O)[O-])cn3)o2)c1`, the inhibition was 4.62%.

With `CC(=O)N1c2ccc(S(=O)(=O)N3CCC(C(=O)NC4CCCC(C)C4C)CC3)cc2CC1C` (configuration not stated), the inhibition was -4.4%.

On to `CCNC(=S)N1CCN(C(=O)c2ccco2)CC1`, for which the inhibition was 2.65%.

As for `CCOC(=O)N1CCN(c2c(NCCN3CCN(c4ccccc4F)CC3)c(=O)c2=O)CC1`, the inhibition was 1.74%.

In the case of `CCC(=O)c1ccc(OCC(O)CN2CC(C)OC(C)C2)cc1` (configuration not stated), the inhibition was 2.23%.

As for `CC(C(=O)Nc1ccc(O)c(C(=O)O)c1)N1C(=O)/C(=C/c2cccs2)SC1=S` (configuration not stated), the inhibition was 2.96%.

In the case of `N#Cc1ccc(C2=CC(=O)C[C@H](c3ccc(Cl)cc3)C2)cc1`, the inhibition was 43.3% (active).

On to `O=C(c1ccc(F)c(S(=O)(=O)N2CCOCC2)c1)N(CCc1ccccc1)Cc1ccccc1`, for which the inhibition is 5.14%.

For `CC(=O)c1ccc(N2CCN(S(=O)(=O)c3ccc4c(c3)CC(=O)N4C)CC2)cc1`, the inhibition is 4.78%.

With `Cc1cccc(OCC(O)CN2CCN(CCN3C(=O)c4cccc5cccc(c45)C3=O)CC2)c1C` (configuration not stated), the inhibition was 31.6% (active).

With `CC(NCc1cccs1)C(=O)Nc1cc(Cl)cc(Cl)c1` (configuration not stated), the inhibition is -2.93%.

Take `COc1ccc(NC(=O)c2ccccc2[N+](=O)[O-])cc1OC`: the inhibition is -0.83%.

As to `CC(=O)NC12CC3CC(C1)CC(C(=O)N1CCN(C(=O)c4ccco4)CC1)(C3)C2`, the inhibition is 6.61%.

Consider `COc1ccc(CN(C)C(=O)Cc2ccsc2)c(OC)c1OC`, for which the inhibition was 4.71%.

For `O=C(COc1ccccc1)Nc1ccc(N2CCN(C(=O)c3cccs3)CC2)cc1`, the inhibition is 7.89%.

With `COc1c(C)c2c(c(O)c1C/C=C(\C)CCC(=O)O)C(=O)OC2`, the inhibition is 1.01%.
